This is part of a sample that, as a whole, favours compounds with a hit. Of some 83,000 tested, about 20% had one in any assay.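 Testing used 96-well plates and a 48-hour single-concentration exposure. Example: -40 means 40% of the starting cells died.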 Unmarked numbers belong to inactive results. The source made the active and inactive calls. Rule for the calls: active = growth percent below 10; inactive = the rest.

Among the test systems are HT29 colon; SNB-75 CNS; SNB-19 CNS; PC-3 prostate; SK-MEL-5 melanoma; UACC-62 melanoma; LOX IMVI melanoma; SK-MEL-28 melanoma; U251 CNS.
Assay in all cases: NCI-60 one-dose screen, 48 h (100 = growth as untreated, 0 = no growth, -100 = all killed)
Conditions in all cases: 10 µM

For the compound `Cc1cn(-c2cccc(NC(=O)c3ccc(C)c(Nc4nccc(-c5cccnc5)n4)c3)c2)cn1`, the growth in the test on HT29 colon is -43.4% (active); in the test on SNB-75 CNS, -45% (active); with SNB-19 CNS, 51.2%; with PC-3 prostate, 34.4%; with SK-MEL-5 melanoma, 40.2%; in the test on UACC-62 melanoma it was 3.99% (active). The growth with LOX IMVI melanoma was -65.5% (active); in the test on SK-MEL-28 melanoma, -37.6% (active).

Turning to `C=CCn1c(SCC(=O)Nc2ccc(C(=O)/C=C/c3cc(OC)c(OC)c(OC)c3)cc2)nnc1-c1cc(-c2ccc(Cl)cc2)nc2ccccc12`, the growth is 74.7% in the test with HT29 colon; 68.8% in the test with SNB-75 CNS; 84.1% with SNB-19 CNS; 86.3% in the test on U251 CNS; 71.7% with PC-3 prostate; 91% in the test on SK-MEL-5 melanoma. Further, the growth in the test with UACC-62 melanoma is 84.2%; with LOX IMVI melanoma, 75.5%; in the test on SK-MEL-28 melanoma, 100%.

As to `Cc1cc(CCNC=O)c(C)c2c1sc1ccccc12`, the growth in the test on HT29 colon is 97.1%; in the test on SNB-75 CNS it was 81.9%; with SNB-19 CNS, 85.1%; in the test on U251 CNS, 92%; in the test on PC-3 prostate it was 84.7%; in the test with SK-MEL-5 melanoma, 78.8%. Moreover, the growth was 79.1% with UACC-62 melanoma, 98.4% in the test with LOX IMVI melanoma and 89.9% in the test on SK-MEL-28 melanoma.

For the compound `Oc1ccc(-c2[nH]c3ccccc3c2-c2nc3ccccc3o2)cc1`, the growth is 27.8% in the test with HT29 colon; 52.3% with SNB-75 CNS; 89.6% with SNB-19 CNS; 60.9% in the test on U251 CNS; 57.4% in the test with PC-3 prostate; 43.4% in the test on SK-MEL-5 melanoma. In addition, the figures for the growth in the test on UACC-62 melanoma, in the test with LOX IMVI melanoma and in the test with SK-MEL-28 melanoma were 59.6%, 34.6% and 58%, respectively.

On to `Cc1ccc(C2=NN(c3ccc(S(C)(=O)=O)cc3)C(=O)CC2)cc1`, for which the growth in the test on HT29 colon was 11.1%; with SNB-75 CNS, 8.1% (active); in the test with SNB-19 CNS, 55%; with PC-3 prostate, 29.3%; with SK-MEL-5 melanoma, 13.9%; with UACC-62 melanoma, 42.9%. In addition, the growth in the test on LOX IMVI melanoma was 33.7%; in the test on SK-MEL-28 melanoma, 51.4%.

Regarding `CCN(CC)CCCC(C)Nc1c2ccc(Cl)cc2nc2ccc(OC)cc12` (configuration not stated), the growth was -30.3% (active) with HT29 colon; 16.3% in the test on SNB-75 CNS; 35.4% in the test with SNB-19 CNS; 11.4% with U251 CNS; 35% in the test with PC-3 prostate; -87.5% (active) in the test with SK-MEL-5 melanoma. Besides, the results for the growth in the test on LOX IMVI melanoma and with SK-MEL-28 melanoma were -48.1% (active) and -57.6% (active), respectively.

For the compound `Cc1c2c(nn1C(=O)c1nn(-c3ccc(Cl)cc3)cc1O)-c1ccccc1CC2`, the growth with HT29 colon was 30%; in the test with SNB-75 CNS, 46.7%; in the test with SNB-19 CNS, 34.3%; in the test with U251 CNS it was 22.3%; in the test with SK-MEL-5 melanoma, 24.3%; in the test with UACC-62 melanoma it was -6.22% (active). The growth in the test on LOX IMVI melanoma is 17.5%; with SK-MEL-28 melanoma, 54.7%.

For `O=c1c(Br)ccc(Br)cc1Br`, the growth with HT29 colon is -41.6% (active); in the test with SNB-19 CNS, 86.6%; in the test on PC-3 prostate it was -24.7% (active); with SK-MEL-5 melanoma it was 32.4%; in the test on UACC-62 melanoma, -5.1% (active); with LOX IMVI melanoma, -76.9% (active). The growth with SK-MEL-28 melanoma was -53.4% (active).

Regarding `CC1=CC2C(C(O)CC3(C)C2CC(C)C32OCOC23COCO3)C2(C)C/C(=C/O)C(=O)C=C12` (configuration not stated), the growth in the test with HT29 colon is 3.89% (active); with SNB-75 CNS, 100%; with SNB-19 CNS, 56%; with PC-3 prostate, 31.7%; in the test on SK-MEL-5 melanoma, 44.2%; in the test with UACC-62 melanoma, 30.4%. Further, the growth is -60.9% (active) in the test on LOX IMVI melanoma and 66.3% in the test on SK-MEL-28 melanoma.

In the case of `Cc1c2c[n+](C(C)C)ccc2c(C)c2c1[nH]c1ccccc12`, the growth is 21.5% with HT29 colon; 41% in the test on SNB-75 CNS; 4.83% (active) with SNB-19 CNS; -63.4% (active) in the test on SK-MEL-5 melanoma; 10.5% in the test on UACC-62 melanoma; 40.7% with LOX IMVI melanoma. Further, in the test on SK-MEL-28 melanoma, the growth was 15.7%.

Take `COc1ccc(-c2nn(-c3cccc(Cl)c3)cc2C=C(C#N)C#N)cc1`: the growth was -14.9% (active) in the test on HT29 colon; 3.23% (active) in the test with SNB-75 CNS; 16.6% in the test with SNB-19 CNS; 12.6% with PC-3 prostate; 5.8% (active) with SK-MEL-5 melanoma; 11.1% in the test on UACC-62 melanoma. Besides, the values for the growth in the test with LOX IMVI melanoma and in the test on SK-MEL-28 melanoma were -66.5% (active) and 17.2%, respectively.

On to `COc1ccccc1-n1c(-c2csc(NC(C)=O)n2)n[nH]c1=S`, for which the growth in the test with HT29 colon is 95.1%; with SNB-75 CNS it was 86.5%; in the test on SNB-19 CNS, 114%; in the test on PC-3 prostate it was 95.4%; in the test on SK-MEL-5 melanoma it was 99.6%; with UACC-62 melanoma, 110%. Further, the growth in the test with LOX IMVI melanoma is 93.1%; in the test with SK-MEL-28 melanoma, 109%.

As for `O=C(CSc1nccc(Nc2cccc3ccccc23)n1)c1ccc(Cl)cc1`, the growth was 86.9% in the test on HT29 colon; 88% with SNB-75 CNS; 89.3% in the test with SNB-19 CNS; 96.1% with U251 CNS; 83.9% in the test with PC-3 prostate; 98.3% in the test on SK-MEL-5 melanoma. Further, the growth in the test with UACC-62 melanoma was 70.2%; with LOX IMVI melanoma it was 77.6%; in the test on SK-MEL-28 melanoma, 106%.

In the case of `S=c1cnc2ccccc2[nH]1`, the growth with HT29 colon is 93.7%; with SNB-75 CNS, 86.5%; in the test on SNB-19 CNS it was 109%; in the test on U251 CNS, 95.5%; in the test with PC-3 prostate, 86.1%; in the test with SK-MEL-5 melanoma it was 97.6%. Further, the results for the growth in the test with UACC-62 melanoma, with LOX IMVI melanoma and with SK-MEL-28 melanoma were 98.8%, 94.3% and 108%, respectively.

Regarding `CCOC(=O)CSc1nc(-c2cc(OC)ccc2OC)cc(-c2ccc(OC)cc2)c1C#N`, the growth is 64.2% in the test with HT29 colon; 97.5% in the test with SNB-75 CNS; 94.2% with SNB-19 CNS; 86.7% in the test on U251 CNS; 80% in the test on SK-MEL-5 melanoma; 71% in the test with UACC-62 melanoma. Moreover, the values for the growth in the test with LOX IMVI melanoma and with SK-MEL-28 melanoma were 85.5% and 84.8%, respectively.

`O=C1c2ccccc2C(=O)N1CCCCNc1ccccc1`: the growth in the test on HT29 colon is 110%; with SNB-75 CNS, 90.8%; with SNB-19 CNS, 96.8%; in the test with U251 CNS it was 86.3%; in the test with PC-3 prostate, 75.5%; with SK-MEL-5 melanoma it was 105%. Moreover, the growth with UACC-62 melanoma was 96%; with LOX IMVI melanoma, 117%; in the test on SK-MEL-28 melanoma, 113%.

On to `COc1cc(/C=C2\CCCC3=C2N=C2SC(C)=CN2C3c2cc(OC)c(OC)c(OC)c2)cc(OC)c1OC` (configuration not stated), for which the growth with HT29 colon is -49.1% (active); in the test on SNB-75 CNS, 59.4%; in the test on SNB-19 CNS it was 52.7%; in the test with PC-3 prostate it was 44.5%; with SK-MEL-5 melanoma, -71.6% (active); with LOX IMVI melanoma, -70.4% (active). Moreover, the growth in the test on SK-MEL-28 melanoma is -51.6% (active).

With `O=C(CCl)Oc1ccc(OC(=O)CCl)cc1`, the growth with HT29 colon is 99.9%; in the test with SNB-75 CNS, 75.3%; in the test with SNB-19 CNS, 104%; with U251 CNS, 101%; with PC-3 prostate, 89.4%; in the test with SK-MEL-5 melanoma it was 82.2%. Also, the growth in the test with UACC-62 melanoma was 85%; in the test on LOX IMVI melanoma, 89.3%; in the test with SK-MEL-28 melanoma, 104%.

Turning to `CC(=O)[C@@]12O[C@](C)(c3ccccc3)O[C@@H]1CC1C3CCC4=CC(=O)CC[C@]4(C)C3CC[C@@]12C` (some centres not stated), the growth in the test with HT29 colon is 69.6%; with SNB-75 CNS, 79.5%; in the test with SNB-19 CNS, 85.3%; in the test with U251 CNS it was 72.3%; with PC-3 prostate, 31.1%; in the test with SK-MEL-5 melanoma it was 55.1%. Moreover, the growth was 63% in the test with UACC-62 melanoma, 72.3% in the test with LOX IMVI melanoma and 99% in the test on SK-MEL-28 melanoma.

(Values after PubChem BioAssay (NCI).)
